# Measured values published in the supplement of paper PMC6555819.
# Key:
# Test in all cases: PBM binding z-score (relative to random genomic background probes); higher = stronger binding; sequences stand for … in GC…GCGATTGACAGCGTAGAATGAAGG
# [1] = test system: PPARg:RXRa DBDmut IVT, anti-RXR (DBD mutation: RXRa K156A/R161A, NR concentration 270 nM, RXRa partner concentration 90 nM)
# Summary of the method: (§1)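 Binding z-scores take random background probes as their reference. They come from custom Agilent 4×180K protein-binding microarrays incubated 1 h with ligand-free nuclear receptor dimers, with antibodies against each partner (one per run) detecting binding. Scanned fluorescence was regression-normalized.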
# [2] = test system: PPARg:RXRa IVT, anti-PPARg (NR concentration 270 nM, RXRa partner concentration 90 nM)
# Summary of the method: as §1
# [3] = test system: PPARg DBDmut IVT, anti-PPARg (DBD mutation: PPARg1 K132A/R137A, NR concentration 270 nM)
# Summary of the method: as §1
# [4] = test system: PPARg homodimer (NR concentration 180 nM)
# Summary of the method: as §1
# [5] = test system: PXR:RXRa (NR concentration 270 nM, RXRa partner concentration 90 nM)
# Summary of the method: as §1
# [6] = test system: PXR homodimer (NR concentration 270 nM)
# Summary of the method: as §1
# [7] = test system: RARa:RXR (NR concentration 270 nM, RXRa partner concentration 90 nM)
# Summary of the method: as §1
# [8] = test system: RARa homodimer (NR concentration 270 nM)
# Summary of the method: as §1
# [9] = test system: RARb:RXRa (NR concentration 270 nM, RXRa partner concentration 90 nM)
# Summary of the method: as §1
# [10] = test system: RARb homodimer (NR concentration 270 nM)
# Summary of the method: as §1
# [11] = test system: RARg:RXRa (NR concentration 270 nM, RXRa partner concentration 90 nM)
# Summary of the method: as §1
# [12] = test system: RARg homodimer (NR concentration 270 nM)
# Summary of the method: as §1
# [13] = test system: RXRa DBDmut IVT, anti-RXR (DBD mutation: RXRa K156A/R161A, NR concentration 90 nM)
# Summary of the method: as §1
# [14] = test system: RXRa homodimer (NR concentration 180 nM)
# Summary of the method: as §1
# [15] = test system: THRa:RXRa (NR concentration 90 nM, RXRa partner concentration 90 nM)
# Summary of the method: as §1
# [16] = test system: THRa homodimer (NR concentration 90 nM)
# Summary of the method: as §1
# [17] = test system: VDR:RXRa (NR concentration 270 nM, RXRa partner concentration 90 nM)
# Summary of the method: as §1
# [18] = test system: VDR homodimer (NR concentration 270 nM)
# Summary of the method: as §1
Sequence,PBM binding z-score [1],PBM binding z-score [2],PBM binding z-score [3],PBM binding z-score [4],PBM binding z-score [5],PBM binding z-score [6],PBM binding z-score [7],PBM binding z-score [8],PBM binding z-score [9],PBM binding z-score [10],PBM binding z-score [11],PBM binding z-score [12],PBM binding z-score [13],PBM binding z-score [14],PBM binding z-score [15],PBM binding z-score [16],PBM binding z-score [17],PBM binding z-score [18]
CGAACTAGGTCACCAGGACGGTGAAGAGGTTGGA,7.98,8.73,2.21,2.07,1.18,-0.299,2.21,-0.518,4.26,3.1,4.28,5.25,0.756,3.01,3.04,0.961,1.77,0.435
ATATGTAGGCTAGGGTCATTCAGAAAGTAGGGAA,4.03,4.85,0.962,1.74,3.55,1.05,4.04,1.2,3,2.44,3.25,2.17,2,4.11,3.74,2.36,3.8,2.49
CTAACTAGGTCACCAGGACAGTGAAGAGGTTGGA,8.89,9.08,-0.261,1.88,1.42,0.375,2.8,0.69,4.28,3.4,4.69,5.53,1.67,3.98,3.51,2.16,2.06,0.856
CGAACTAGTTCACCAGGACAGTGAAGAGGTTGGA,1.56,1.11,0.126,-0.235,0.423,0.241,0.0691,-0.106,1.7,1.09,1.14,1.44,2.02,0.753,1.69,0.658,0.879,1.05
CGTACTAGGTCACCAGGACAGTGAAGAGGTTGGA,7.9,8.08,4.96,3.11,1.53,0.369,2.86,0.557,4.19,3.24,4.42,5.34,1.55,3.04,3.22,1.88,1.93,0.631
ATATGTAGGTTAGGGTCATGCAGAAAGTAGGGAA,6.6,6.52,2.44,2.6,4.26,1.01,5.05,1.83,3.66,3.55,4.44,3.61,2.02,5.67,4.25,3.53,–,2.78
CGAACTAGGTCACCAGGACAGAGAAGAGGTTGGA,8.29,8.26,0.828,2.46,1.55,0.0837,2.56,0.391,4.22,3.46,4.58,5.47,1.79,3.97,3.37,1.89,2.04,0.617
CGAACTAGGTAAAAGGACAGTGAAAGGCGACGTA,5.32,4.9,0.0504,0.371,-0.425,-0.442,-0.202,-0.518,1.09,1.17,0.486,0.964,-0.478,0.114,0.444,-0.377,-0.189,-0.349
CGAACTAGGTCAAAGGATAGTGAAAGGCGACGTA,8.11,8.26,0.867,1.36,1,-0.152,1.9,0.167,3.62,2.35,3.47,4.16,1.28,2.85,2.22,0.17,–,0.124
ATATGTAGGTTAGGGTCATTGAGAAAGTAGGGAA,6.25,6.47,1.4,2.67,4.2,1.72,4.69,2.38,3.59,3.51,4.09,3.1,2.32,5.3,4.13,3.44,–,3.55
CGAACTAGGTCAAAGGACTGTGAAAGGCGACGTA,8.23,8,0.977,1.41,0.827,-0.596,1.86,-0.095,3.58,2.43,3.69,4.11,1.71,2.93,2.19,-0.114,–,-0.0761
CGAACTAGGACAAAGGACAGTGAAAGGCGACGTA,4.53,4.05,-0.402,0.327,-0.405,-0.257,-0.272,-0.328,1.12,0.856,0.618,1.24,-0.1,0.0792,0.519,-0.508,-0.353,-0.415
ATAGGTAGGTTAGGGTCATTCAGAAAGTAGGGAA,3.34,4.16,1.6,3.27,5.14,3.11,5.48,3.2,4,3.99,4.32,4.06,2.36,5.28,4.76,3.77,–,4.51
CGACCTAGGTCAAAGGACAGTGAAAGGCGACGTA,3.69,4,-0.949,1.74,1.42,-0.567,2.9,-0.132,4.05,3.13,4.74,5.05,1.69,4,2.86,0.639,–,0.41
CGAACTAGGTCTCCAGGACAGTGAAGAGGTTGGA,4.77,4.03,-0.626,0.0186,-0.409,-0.39,-0.238,-0.356,0.216,-0.111,-0.0715,0.188,-0.342,-0.062,1.11,0.505,–,-0.34
CGAACTAGGTCAAAGGACAGTCAAAGGCGACGTA,8.1,8.4,2.46,1.64,1.39,-0.21,2.49,0.35,3.87,3.04,4.11,4.5,1.74,3.05,2.54,0.161,–,0.43
ATATGTAGGTTAGGATCATTCAGAAAGTAGGGAA,6.17,6.13,1.84,1.69,0.594,0.622,0.758,1.36,0.759,0.531,0.593,0.675,0.541,1.01,0.577,0.347,–,0.616
ATATGTAGGTTAGGGGCATTCAGAAAGTAGGGAA,6.62,6.65,1.93,2.07,1.43,1.48,1.52,1.74,1.86,2.01,1.14,1.14,1.45,1.21,1.73,1.35,–,1.82
CGAACTAGGTCAAAGGACAATGAAAGGCGACGTA,7.79,8.35,0.575,1.69,1.5,0.00867,2.52,0.325,3.85,3.04,4.01,4.77,1.13,3.35,2.67,0.783,–,0.585
ATATGCAGGTTAGGGTCATTCAGAAAGTAGGGAA,2.72,3.16,1.24,2.85,4.28,1.51,4.9,1.16,3.4,3.2,4,3.17,2.15,5.23,3.89,2.86,–,3.64
CGAACTAGGTCAAAGGACAGTGGAAGGCGACGTA,8.19,8.49,1.31,1.21,0.947,-0.227,1.74,0.262,3.93,3.07,3.62,4.31,1.4,2.94,2.5,0.274,–,0.241
CGAACTAGGTCAAAGGACCGTGAAAGGCGACGTA,7.75,8.21,0.0403,0.811,0.907,-0.51,1.44,-0.512,3.69,2.22,3.5,4.44,1.42,2.86,2.23,0.043,–,0.238
CGAACTATGTCAAAGGACAGTGAAAGGCGACGTA,3.02,3.26,0.207,0.527,-0.558,-0.587,-0.379,-0.181,1.45,1.14,1.08,1.39,-0.18,0.00503,0.122,-0.538,–,-0.0132
CGAACTAGGTCAAAGGACAGTTAAAGGCGACGTA,7.76,8.44,1.12,2.07,1.32,0.165,2.42,0.332,4,3.01,4.13,4.51,1.67,3.1,2.49,0.41,–,0.768
CGAACCAGGTCACCAGGACAGTGAAGAGGTTGGA,5.49,6.38,0.103,2.28,2.81,0.0931,3.75,0.523,4.37,3.59,5.06,5.35,2.04,4.73,3.94,2.77,–,1.62
CGAACTAGGTCAAAGGACAGCGAAAGGCGACGTA,8.31,8.46,0.805,1.59,1.22,-0.642,2.66,0.165,3.93,3.05,4.13,4.72,1.85,3.19,2.46,0.406,–,0.311
CGAACTAGGTCACCAGGACATTGAAGAGGTTGGA,7.89,8.55,0.336,1.53,1.66,0.175,2.53,0.511,4.21,3.54,4.42,5.21,1.95,3.45,3.48,2.06,–,1.1
ATGTGTAGGTTAGGGTCATTCAGAAAGTAGGGAA,2.92,3.98,1.73,3.73,4.68,3.2,5.25,2.44,3.87,3.9,4.4,3.74,2.52,5.52,4.17,3.9,–,4.18
